Publication PMC7862700, “An all-to-all approach to the identification of sequence-specific readers for epigenetic DNA modifications on cytosine”

Columns and labels:
Assay in all cases: DAPPL (digital affinity profiling via proximity ligation, sequencing); 10 mM Tris-HCl pH 7.5, 50 mM NaCl, 1 mM DTT, 4% glycerol, room temperature, 30 min; GST-TFs on glutathione beads, 16-mer random dsDNA library, 0.1% formaldehyde crosslink after washing; high values mean tight binding
FEV = target: T1, FEV (Homo sapiens, UniProt Q99581 1-238); conditions: protein: recombinant; tags: N-terminal GST; dsDNA, one strand shown
T1 sequence: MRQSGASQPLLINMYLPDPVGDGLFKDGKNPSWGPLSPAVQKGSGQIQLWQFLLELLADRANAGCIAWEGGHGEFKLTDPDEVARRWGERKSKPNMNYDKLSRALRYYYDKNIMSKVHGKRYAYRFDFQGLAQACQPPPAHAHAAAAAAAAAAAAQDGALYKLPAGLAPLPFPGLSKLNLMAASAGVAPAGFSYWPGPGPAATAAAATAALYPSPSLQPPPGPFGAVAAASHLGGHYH
In short: (§1)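 Binding signal is defined as a hexamer's read frequency for one factor over its frequency for the tag-only sample. To obtain reads, GST-fused human transcription factors were expressed in yeast, captured on glutathione beads, barcoded with DNA and pooled with that sample. Pools met 200 nmole of a 16-mer random double-stranded DNA library in Tris/NaCl/DTT/glycerol buffer for 30 min at room temperature before washing, 0.1% formaldehyde crosslinking, proximity ligation (BsaI/T4 ligase, 1 h, 37 °C), PCR and Illumina NextSeq500 sequencing.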

ETV5 = ETV5 (Homo sapiens, UniProt P41161 1-510); conditions: protein: recombinant; tags: N-terminal GST; dsDNA, one strand shown
In short: as §1

HSF1 = HSF1 (Homo sapiens, UniProt Q00613 1-529); conditions: protein: recombinant; tags: N-terminal GST; chain copies: 3; dsDNA, one strand shown
In short: as §1

SPIC = target: T2, SPIC (Homo sapiens, UniProt Q8N5J4 1-248); conditions: protein: recombinant; tags: N-terminal GST; dsDNA, one strand shown
T2 sequence: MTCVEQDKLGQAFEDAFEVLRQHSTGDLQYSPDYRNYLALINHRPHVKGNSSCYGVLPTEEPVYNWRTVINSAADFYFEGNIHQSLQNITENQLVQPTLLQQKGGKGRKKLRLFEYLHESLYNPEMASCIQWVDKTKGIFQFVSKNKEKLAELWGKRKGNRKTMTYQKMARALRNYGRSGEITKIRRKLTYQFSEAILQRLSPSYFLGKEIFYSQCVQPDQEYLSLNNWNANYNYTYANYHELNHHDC
In short: as §1

ELF4 = ELF4 (Homo sapiens, UniProt Q99607 1-663); conditions: protein: recombinant; tags: N-terminal GST; dsDNA, one strand shown
In short: as §1

ELK4 = target: T3, ELK4 (Homo sapiens, UniProt P28324-2 1-405); conditions: protein: recombinant; tags: N-terminal GST; dsDNA, one strand shown
T3 sequence: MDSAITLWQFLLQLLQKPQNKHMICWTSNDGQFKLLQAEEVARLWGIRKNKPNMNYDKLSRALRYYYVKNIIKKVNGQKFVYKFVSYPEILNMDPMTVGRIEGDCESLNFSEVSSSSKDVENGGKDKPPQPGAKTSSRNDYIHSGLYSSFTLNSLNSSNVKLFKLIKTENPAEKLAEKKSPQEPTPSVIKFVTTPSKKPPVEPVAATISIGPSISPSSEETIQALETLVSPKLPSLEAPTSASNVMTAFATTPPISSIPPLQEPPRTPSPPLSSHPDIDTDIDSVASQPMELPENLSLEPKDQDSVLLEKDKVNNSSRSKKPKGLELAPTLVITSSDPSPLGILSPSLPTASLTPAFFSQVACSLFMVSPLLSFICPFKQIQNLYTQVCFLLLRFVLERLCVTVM
In short: as §1

ETV2 = target: T4, ETV2 (Homo sapiens, UniProt O00321 1-342); conditions: protein: recombinant; tags: N-terminal GST; dsDNA, one strand shown
T4 sequence: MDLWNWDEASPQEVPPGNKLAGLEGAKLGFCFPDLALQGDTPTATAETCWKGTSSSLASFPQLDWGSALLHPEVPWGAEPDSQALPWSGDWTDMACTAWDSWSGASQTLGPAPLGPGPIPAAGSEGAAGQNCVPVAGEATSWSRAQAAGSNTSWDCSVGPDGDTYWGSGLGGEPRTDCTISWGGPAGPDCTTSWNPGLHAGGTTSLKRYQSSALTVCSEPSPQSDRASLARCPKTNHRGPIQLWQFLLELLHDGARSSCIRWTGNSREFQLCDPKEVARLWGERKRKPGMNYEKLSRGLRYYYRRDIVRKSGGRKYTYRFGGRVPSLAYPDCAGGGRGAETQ
In short: as §1

ELF3 = target: T5, ELF3 (Homo sapiens, UniProt P78545 1-371); conditions: protein: recombinant; tags: N-terminal GST; dsDNA, one strand shown
T5 sequence: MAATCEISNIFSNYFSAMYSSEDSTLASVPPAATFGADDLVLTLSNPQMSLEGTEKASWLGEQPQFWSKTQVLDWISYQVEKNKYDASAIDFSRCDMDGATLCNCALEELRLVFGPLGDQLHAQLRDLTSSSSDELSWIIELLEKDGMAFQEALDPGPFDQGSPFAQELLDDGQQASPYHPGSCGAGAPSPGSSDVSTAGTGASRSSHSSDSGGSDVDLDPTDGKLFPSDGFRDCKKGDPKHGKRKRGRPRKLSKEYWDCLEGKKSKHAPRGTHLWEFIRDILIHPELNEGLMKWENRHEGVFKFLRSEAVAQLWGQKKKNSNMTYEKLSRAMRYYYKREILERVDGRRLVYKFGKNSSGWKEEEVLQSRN
In short: as §1

CRX = CRX (Homo sapiens, UniProt O43186 1-299); conditions: protein: recombinant; tags: N-terminal GST; dsDNA, one strand shown
In short: as §1

ETV1 = ETV1 (Homo sapiens, UniProt P50549 1-477); conditions: protein: recombinant; tags: N-terminal GST; dsDNA, one strand shown
In short: as §1

ERF = target: T6, ERF (Homo sapiens, UniProt P50548 1-548); conditions: protein: recombinant; tags: N-terminal GST; dsDNA, one strand shown
T6 sequence: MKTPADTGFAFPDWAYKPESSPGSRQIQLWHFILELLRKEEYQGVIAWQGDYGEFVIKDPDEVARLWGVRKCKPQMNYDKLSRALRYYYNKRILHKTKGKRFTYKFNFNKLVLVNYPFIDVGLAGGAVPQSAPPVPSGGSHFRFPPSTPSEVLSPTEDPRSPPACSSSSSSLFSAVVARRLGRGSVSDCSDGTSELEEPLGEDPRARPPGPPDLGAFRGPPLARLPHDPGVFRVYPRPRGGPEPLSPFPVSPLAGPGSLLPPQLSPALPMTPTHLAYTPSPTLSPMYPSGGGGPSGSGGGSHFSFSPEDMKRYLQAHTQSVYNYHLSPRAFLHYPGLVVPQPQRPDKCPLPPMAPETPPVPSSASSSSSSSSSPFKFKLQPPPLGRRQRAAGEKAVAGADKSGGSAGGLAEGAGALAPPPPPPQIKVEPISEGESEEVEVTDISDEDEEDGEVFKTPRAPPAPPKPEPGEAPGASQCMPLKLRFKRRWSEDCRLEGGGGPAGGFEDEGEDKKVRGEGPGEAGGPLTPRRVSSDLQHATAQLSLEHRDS
In short: as §1

ETV3L = target: T7, ETV3L (Homo sapiens, UniProt Q6ZN32 1-361); conditions: protein: recombinant; tags: N-terminal GST; dsDNA, one strand shown
T7 sequence: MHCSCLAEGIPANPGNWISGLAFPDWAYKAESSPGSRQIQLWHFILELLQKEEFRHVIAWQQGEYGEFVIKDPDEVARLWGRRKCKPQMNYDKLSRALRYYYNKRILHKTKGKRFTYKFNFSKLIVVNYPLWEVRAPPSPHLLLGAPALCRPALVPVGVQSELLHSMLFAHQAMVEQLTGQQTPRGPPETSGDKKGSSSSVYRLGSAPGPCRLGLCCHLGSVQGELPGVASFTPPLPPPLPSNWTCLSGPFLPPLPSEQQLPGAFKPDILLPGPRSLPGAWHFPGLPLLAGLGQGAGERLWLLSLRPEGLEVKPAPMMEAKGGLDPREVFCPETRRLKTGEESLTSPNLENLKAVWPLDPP
In short: as §1

ETS2 = target: T8, ETS2 (Homo sapiens, UniProt P15036 1-469); conditions: protein: recombinant; tags: N-terminal GST; dsDNA, one strand shown
T8 sequence: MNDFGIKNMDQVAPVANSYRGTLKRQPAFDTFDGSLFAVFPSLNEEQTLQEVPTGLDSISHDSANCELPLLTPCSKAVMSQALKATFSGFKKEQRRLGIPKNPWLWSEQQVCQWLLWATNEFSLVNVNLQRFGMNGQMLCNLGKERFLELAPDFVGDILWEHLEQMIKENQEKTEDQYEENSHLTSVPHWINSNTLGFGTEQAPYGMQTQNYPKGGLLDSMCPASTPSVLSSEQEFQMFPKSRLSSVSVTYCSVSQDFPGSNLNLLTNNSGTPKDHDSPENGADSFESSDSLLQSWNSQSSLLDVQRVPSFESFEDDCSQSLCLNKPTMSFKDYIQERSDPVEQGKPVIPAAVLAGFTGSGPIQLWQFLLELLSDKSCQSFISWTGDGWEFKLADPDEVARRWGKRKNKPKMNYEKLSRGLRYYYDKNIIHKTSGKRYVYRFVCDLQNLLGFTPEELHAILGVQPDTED
In short: as §1

SPDEF = target: T9, SPDEF (Homo sapiens, UniProt O95238 1-335); conditions: protein: recombinant; tags: N-terminal GST; dsDNA, one strand shown
T9 sequence: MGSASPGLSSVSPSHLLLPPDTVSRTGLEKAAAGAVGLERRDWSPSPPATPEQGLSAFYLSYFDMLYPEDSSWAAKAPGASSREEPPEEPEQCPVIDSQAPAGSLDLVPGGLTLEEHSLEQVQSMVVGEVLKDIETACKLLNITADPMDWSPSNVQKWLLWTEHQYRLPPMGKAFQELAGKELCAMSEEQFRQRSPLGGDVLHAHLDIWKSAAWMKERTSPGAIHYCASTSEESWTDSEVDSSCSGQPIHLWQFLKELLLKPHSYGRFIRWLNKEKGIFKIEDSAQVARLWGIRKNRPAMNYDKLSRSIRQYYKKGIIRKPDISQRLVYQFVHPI
In short: as §1

ETV7 = target: T10, ETV7 (Homo sapiens, UniProt Q9Y603 1-341); conditions: protein: recombinant; tags: N-terminal GST; dsDNA, one strand shown
T10 sequence: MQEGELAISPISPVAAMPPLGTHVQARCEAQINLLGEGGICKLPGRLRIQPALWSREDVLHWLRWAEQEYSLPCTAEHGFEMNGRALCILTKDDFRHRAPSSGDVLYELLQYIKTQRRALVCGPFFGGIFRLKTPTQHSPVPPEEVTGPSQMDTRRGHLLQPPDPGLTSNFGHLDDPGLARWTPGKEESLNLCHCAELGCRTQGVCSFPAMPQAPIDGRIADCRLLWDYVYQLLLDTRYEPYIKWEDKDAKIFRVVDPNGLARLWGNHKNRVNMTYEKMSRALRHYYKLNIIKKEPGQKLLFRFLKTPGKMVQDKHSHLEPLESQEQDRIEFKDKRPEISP
In short: as §1

ELF5 = target: T11, ELF5 (Homo sapiens, UniProt Q9UKW6-2 1-255); conditions: protein: recombinant; tags: N-terminal GST; dsDNA, one strand shown
T11 sequence: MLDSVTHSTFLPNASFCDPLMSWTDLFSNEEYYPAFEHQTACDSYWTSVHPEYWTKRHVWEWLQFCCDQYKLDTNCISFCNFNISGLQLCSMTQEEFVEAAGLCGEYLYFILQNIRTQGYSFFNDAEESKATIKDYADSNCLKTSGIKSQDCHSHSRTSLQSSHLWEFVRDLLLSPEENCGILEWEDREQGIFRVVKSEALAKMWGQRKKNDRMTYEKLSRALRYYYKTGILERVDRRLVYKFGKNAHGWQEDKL
In short: as §1

ETV3 = target: T12, ETV3 (Homo sapiens, UniProt P41162-2 1-143); conditions: protein: recombinant; tags: N-terminal GST; dsDNA, one strand shown
T12 sequence: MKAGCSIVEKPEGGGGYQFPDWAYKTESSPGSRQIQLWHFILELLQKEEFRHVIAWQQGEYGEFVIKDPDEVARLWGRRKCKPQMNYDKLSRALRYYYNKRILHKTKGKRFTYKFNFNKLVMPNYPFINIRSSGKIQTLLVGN
In short: as §1

ETV6 = ETV6 (Homo sapiens, UniProt P41212 1-452); conditions: protein: recombinant; tags: N-terminal GST; dsDNA, one strand shown
In short: as §1

Sequence of ETV6 (P41212 whole entry): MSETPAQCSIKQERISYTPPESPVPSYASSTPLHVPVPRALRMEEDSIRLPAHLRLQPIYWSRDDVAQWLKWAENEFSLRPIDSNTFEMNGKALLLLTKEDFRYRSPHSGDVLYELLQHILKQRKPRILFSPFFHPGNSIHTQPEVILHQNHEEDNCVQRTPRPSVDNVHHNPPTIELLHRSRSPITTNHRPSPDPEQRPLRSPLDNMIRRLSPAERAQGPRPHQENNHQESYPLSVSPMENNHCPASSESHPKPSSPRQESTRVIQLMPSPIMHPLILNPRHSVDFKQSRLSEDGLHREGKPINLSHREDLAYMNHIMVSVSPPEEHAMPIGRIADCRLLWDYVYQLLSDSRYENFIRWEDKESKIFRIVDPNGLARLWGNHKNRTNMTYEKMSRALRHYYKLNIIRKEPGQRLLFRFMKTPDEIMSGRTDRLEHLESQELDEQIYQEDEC
Sequence of ELF4 (Q99607 whole entry): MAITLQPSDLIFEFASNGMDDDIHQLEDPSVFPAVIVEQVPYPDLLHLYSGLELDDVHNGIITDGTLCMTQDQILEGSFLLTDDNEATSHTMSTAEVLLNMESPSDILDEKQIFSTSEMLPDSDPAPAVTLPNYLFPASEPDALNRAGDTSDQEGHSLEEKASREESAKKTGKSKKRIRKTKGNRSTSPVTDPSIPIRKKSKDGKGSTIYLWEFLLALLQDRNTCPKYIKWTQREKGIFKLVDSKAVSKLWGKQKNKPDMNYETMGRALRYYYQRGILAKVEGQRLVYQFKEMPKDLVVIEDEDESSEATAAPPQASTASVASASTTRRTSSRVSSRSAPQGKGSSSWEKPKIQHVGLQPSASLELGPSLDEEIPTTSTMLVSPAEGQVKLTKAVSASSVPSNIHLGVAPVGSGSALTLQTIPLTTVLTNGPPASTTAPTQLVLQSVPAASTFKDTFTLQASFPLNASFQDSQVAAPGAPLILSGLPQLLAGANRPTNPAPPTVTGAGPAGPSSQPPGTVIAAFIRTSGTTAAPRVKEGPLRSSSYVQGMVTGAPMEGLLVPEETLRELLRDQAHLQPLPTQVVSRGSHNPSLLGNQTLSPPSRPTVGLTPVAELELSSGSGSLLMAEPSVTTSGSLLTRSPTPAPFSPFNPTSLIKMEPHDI
Sequence of CRX (O43186 whole entry): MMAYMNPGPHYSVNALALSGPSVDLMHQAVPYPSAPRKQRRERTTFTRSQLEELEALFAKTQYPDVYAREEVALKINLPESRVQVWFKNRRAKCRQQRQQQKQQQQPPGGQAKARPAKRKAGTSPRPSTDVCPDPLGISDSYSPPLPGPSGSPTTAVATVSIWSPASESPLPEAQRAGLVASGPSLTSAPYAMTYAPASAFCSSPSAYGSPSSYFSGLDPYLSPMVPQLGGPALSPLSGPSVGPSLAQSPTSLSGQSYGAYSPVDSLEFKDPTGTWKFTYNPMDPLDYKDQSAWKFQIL
Sequence of HSF1 (Q00613 whole entry): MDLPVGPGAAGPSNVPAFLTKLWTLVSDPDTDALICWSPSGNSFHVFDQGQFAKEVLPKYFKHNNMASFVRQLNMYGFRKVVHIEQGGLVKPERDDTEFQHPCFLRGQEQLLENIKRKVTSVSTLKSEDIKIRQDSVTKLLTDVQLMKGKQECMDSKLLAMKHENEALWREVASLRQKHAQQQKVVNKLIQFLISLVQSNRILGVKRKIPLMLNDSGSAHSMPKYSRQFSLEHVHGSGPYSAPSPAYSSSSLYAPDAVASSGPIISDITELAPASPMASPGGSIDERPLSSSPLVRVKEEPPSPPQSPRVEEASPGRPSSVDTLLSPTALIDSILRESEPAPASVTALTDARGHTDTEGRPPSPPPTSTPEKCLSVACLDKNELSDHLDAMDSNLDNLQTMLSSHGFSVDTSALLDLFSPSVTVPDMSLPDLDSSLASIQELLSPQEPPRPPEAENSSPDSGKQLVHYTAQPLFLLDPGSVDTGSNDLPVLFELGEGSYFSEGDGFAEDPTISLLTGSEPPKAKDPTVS
Sequence of ETV5 (P41161 whole entry): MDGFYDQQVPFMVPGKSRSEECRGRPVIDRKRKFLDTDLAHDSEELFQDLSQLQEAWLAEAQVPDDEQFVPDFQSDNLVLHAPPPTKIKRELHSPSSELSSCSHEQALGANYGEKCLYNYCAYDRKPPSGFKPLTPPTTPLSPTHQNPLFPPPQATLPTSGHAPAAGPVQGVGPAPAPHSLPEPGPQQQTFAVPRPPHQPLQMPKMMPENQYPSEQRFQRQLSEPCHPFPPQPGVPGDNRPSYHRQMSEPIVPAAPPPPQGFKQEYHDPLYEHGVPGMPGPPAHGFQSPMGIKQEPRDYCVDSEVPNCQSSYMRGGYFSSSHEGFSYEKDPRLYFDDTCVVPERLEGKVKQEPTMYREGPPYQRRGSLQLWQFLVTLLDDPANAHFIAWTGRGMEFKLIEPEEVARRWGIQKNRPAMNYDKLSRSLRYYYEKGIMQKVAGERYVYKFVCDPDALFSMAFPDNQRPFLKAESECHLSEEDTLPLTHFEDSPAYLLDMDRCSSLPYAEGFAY
Sequence of ETV1 (P50549 whole entry): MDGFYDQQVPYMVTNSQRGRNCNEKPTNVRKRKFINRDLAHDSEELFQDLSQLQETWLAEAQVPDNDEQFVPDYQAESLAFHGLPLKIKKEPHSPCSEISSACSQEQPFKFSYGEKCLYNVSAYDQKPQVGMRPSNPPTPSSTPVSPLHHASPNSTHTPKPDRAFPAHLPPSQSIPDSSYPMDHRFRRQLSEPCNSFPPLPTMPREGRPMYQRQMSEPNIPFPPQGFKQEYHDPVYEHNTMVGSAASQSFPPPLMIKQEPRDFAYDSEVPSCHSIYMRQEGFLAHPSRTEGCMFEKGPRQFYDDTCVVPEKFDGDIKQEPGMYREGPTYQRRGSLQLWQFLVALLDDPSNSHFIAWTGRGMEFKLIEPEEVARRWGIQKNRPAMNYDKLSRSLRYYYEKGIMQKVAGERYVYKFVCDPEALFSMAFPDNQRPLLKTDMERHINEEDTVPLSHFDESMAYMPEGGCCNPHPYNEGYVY

What does the source list for TTAAAC?
binding signal (FEV): 1.21 fold enrichment (6-mer frequency, TF over GST control); binding signal (ETV5): 1.29 fold enrichment (6-mer frequency, TF over GST control); binding signal (HSF1): 1.7 fold enrichment (6-mer frequency, TF over GST control); binding signal (SPIC): 1.05 fold enrichment (6-mer frequency, TF over GST control); binding signal (ELF4): 1.21 fold enrichment (6-mer frequency, TF over GST control); binding signal (ELK4): 1.26 fold enrichment (6-mer frequency, TF over GST control); binding signal (ETV2): 1.26 fold enrichment (6-mer frequency, TF over GST control); binding signal (ELF3): 1.19 fold enrichment (6-mer frequency, TF over GST control); binding signal (CRX): 2.58 fold enrichment (6-mer frequency, TF over GST control); binding signal (ETV1): 1.24 fold enrichment (6-mer frequency, TF over GST control); binding signal (ERF): 1.39 fold enrichment (6-mer frequency, TF over GST control); binding signal (ETV3L): 1.36 fold enrichment (6-mer frequency, TF over GST control); binding signal (ETS2): 1.2 fold enrichment (6-mer frequency, TF over GST control); binding signal (SPDEF): 1.18 fold enrichment (6-mer frequency, TF over GST control); binding signal (ETV7): 1.14 fold enrichment (6-mer frequency, TF over GST control); binding signal (ELF5): 1.18 fold enrichment (6-mer frequency, TF over GST control); binding signal (ETV3): 1.23 fold enrichment (6-mer frequency, TF over GST control); binding signal (ETV6): 1.3 fold enrichment (6-mer frequency, TF over GST control)
